LASV entry inh: Lassa virus entry inhibition. Lassa virus pseudotype entry inhibition, cell reporter. Potency, µM (highest dose often 37.9 µM), usual class: inhibitors. actives 1.2% (n = 300,000); calls by dose curve; tested in HEK293 cells; also: nearly all actives have a fitted effect of over 50% in size
HCV inhibitor: inhibitors of hepatitis C virus infection. Huh7.5.1 HCVcc-Cre infection, luciferase reporter, 44 h. Potency, µM (titrated, usually from 41.8 µM), hits mostly inhibitors. actives 3.4% (n = 340,000). AID 651820
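Cells (1,000/well) were plated 4 h before compound, then infected with HCVcc-Cre virus (~0.5 moi). After 44 h further culture, infection was read as luciferase luminescence following a 15 min substrate incubation at room temperature.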
Pf growth 96h: P. falciparum growth inhibition at 96 hour, primary screen for plastid delayed-death inhibitors | P. falciparum luciferase reporter growth, 96 h | Potency, µM (series often up to 28.7 µM), hits mostly inhibitors | actives 6.9% (n = 320,000) | AID 504834
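Compounds incubated with erythrocytes infected by luciferase-expressing P. falciparum (2% hematocrit, 0.05% parasitemia final) for 96 hours, 37 C in 5% CO2. Growth inhibition scored as decreased luciferase luminescence.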
HCMV inh: inhibitors of human cytomegalovirus; HFF cells, HCMV-luciferase reporter, 72 h; hits give low values; activity change, negative = inhibition, % at 57.5 µM; actives 4.5% (n = 410,000); in the data active = activity change below about -60%; inconclusive = no clear call, values can overlap the other calls; inactive = above about -39%
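Screen run at 2 compound doses on HFFs infected with reporter HCMV, MOI 1 PFU/cell. Luciferase activity from cell lysates at 72 h post infection gave inhibition relative to buffer-only and Salinomycin wells.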
Pf growth 48h: inhibits P. falciparum growth in the first generation, 48 h | P. falciparum luciferase growth in erythrocytes, 48 h | Potency, µM (top dose mostly 28.7 µM), actives largely listed as inhibitors | actives 5.9% (n = 310,000)
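A one-generation exposure of luciferase-tagged malaria parasites in RPMI 1640/Albumax erythrocyte culture, 37 C and 5% CO2. Inhibition is inferred from decreased luminescence after adding detection reagent.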
Marburg entry inh: Marburg virus entry inhibition; Potency, µM (top dose mostly 37.8 µM), most hits filed as inhibitors; Marburg virus pseudotyped entry inhibition, cell reporter; actives 1.8% (n = 300,000); AID 540276; calls by dose curve; tested in HEK293 cells
Numbers stand for hits; 0 = inactive; ? = inconclusive; - = not tested or not shown; [ ] = dose if it differs, or a comment. Most compounds without a hit are left out; they make up all but 14% or so of the library. Unless noted, calls follow the shape of the dose curve; as a rule, active = well fitted inhibition curve with a large enough effect; inconclusive = small, poorly fitted or top-dose-only effect, or another doubt; inactive = no such curve, though single readings can be large or run the other way.

SMILES | LASV entry inh | HCV inhibitor | Pf growth 96h | HCMV inh | Pf growth 48h | Marburg entry inh
C[C@@H]1CC=C[C@@H]2[C@H]1C(=O)N(Cc1ccccc1)[C@H]2c1cccc(Br)c1 | - | 0 | - | 0 | - | 0
Cc1cc(C)cc(NC(=O)c2ccc(NC3=NC4CS(=O)(=O)CC4S3)cc2)c1 (stereo not drawn) | - | 0 | 0 | 0 | 0 | -
CCOC(=O)c1cnc2ccc(OC)cc2c1Nc1cccc(C(C)=O)c1 | ? | - | - | 0 | - | -
Cc1ccc(-c2cc(C(=O)NCCCN3CCOCC3)c3ccc(Cl)c(C)c3n2)cc1 | - | ? | 0 | 0 | 0 | -
CCc1ccc(NC(=O)C2CCC(CNS(=O)(=O)c3ccc4c(c3)C(C)(C)C(=O)N4C)CC2)cc1 (stereo not drawn) | 0 | - | - | 0 | - | -
Clc1ccc(C2[C@H]3CN(Cc4cccnc4)[C@H](c4ccccc4)C34CC2(c2ccccc2)C4)cn1 (stereo partly drawn) | - | 0 | 8.3µM | 0 | 10µM | -
CCN(c1ccccc1)S(=O)(=O)c1ccc2c(c1)OCCO2 | - | ? | - | 0 | - | -
Cc1c(C)c2c(OCC(=O)N3CCC(O)CC3)cc3c(c2oc1=O)CCC(C)(C)O3 | - | ? | 7.4µM | 0 | 13µM | -
CCCc1ccc(-c2ccc(C(=O)O)cc2)nc1 | 12µM | 0 | 0 | 0 | 0 | ?
CCOC(=O)c1ccc(NC(=O)c2ccc(C)c(S(=O)(=O)N3CCOCC3)c2)cc1 | ? | 5µM | 0 | ? | - | 2.8µM
Oc1cc(-c2ccccc2)c2ccccc2c1 | 0 | ? | 12µM | 0 | ? | 0
C[C@H]1CCCCO[C@H](CN(C)CC2CCCCC2)[C@@H](C)CN([C@@H](C)CO)C(=O)c2cc(NS(=O)(=O)c3ccccc3)ccc2O1 | - | - | - | -63 | - | -
O=C(Nc1ccccc1)c1nn(-c2ccccc2)c(=O)cc1C(F)(F)F | 0 | ? | ? | 0 | 0 | 0
CCCc1ccc(S(=O)(=O)N2CCC(c3nnnn3-c3ccc(OC)cc3)CC2)cc1 | 0 | - | - | 0 | - | 0
Cn1nnnc1Sc1ncnc2scc(-c3ccsc3)c12 | - | - | - | -97.1 | - | -
CCOC(=O)C1=C(C)NC(C)=C(C(=O)OC)C1c1ccco1 (stereo not drawn) | 0 | 0 | 13µM | 0 | ? | 0
CC(=C\c1ccccc1)/C=C1/SC(=S)N(CCCC(=O)O)C1=O | ? | 0 | ? | -82 | 8.3µM | ?
c1ccc(C2[C@H]3CN(Cc4cccnc4)[C@H](c4ccccc4)C34CC2(c2ccccc2)C4)cc1 (stereo partly drawn) | - | 0 | 3.3µM | 0 | 4.1µM | -
CCC(=N\NC(=O)COc1ccccc1OC)/C(CC)=N/NC(=O)COc1ccccc1OC | - | ? | ? | 0 | 9.3µM | -
CCOc1ccc(-c2noc([C@@H]3O[C@H](CO)[C@@H](O)[C@H]3O)n2)cc1 | - | - | - | 0 | - | -
O=C(NC1CCCC1)C(c1ccc(N2CCOCC2)cc1)N(Cc1ccccc1)C(=O)c1ccco1 (stereo not drawn) | 0 | 0 | - | 0 | 14.7µM | 0
COc1ccc(S(=O)(=O)NCCC(=O)NC(C)c2ccccc2)cc1 (stereo not drawn) | 0 | 0 | 7.4µM | 0 | 0 | 0
O=C(NCCN1CCOCC1)C(=O)NCC1OCCN1S(=O)(=O)c1ccc(Cl)cc1 (stereo not drawn) | - | - | - | 0 | - | -
C[C@@]12C(=O)Nc3cc(F)c(F)cc3C(=O)N1[C@H]1c3ccccc3OC[C@@H]1[C@@H]2c1ccccc1 | - | ? | - | 0 | - | -
CC(=O)Oc1ccc(N2C(=O)C3C4C=CC(CO)(O4)C3C2=O)cc1 (stereo not drawn) | 0 | 0 | 0 | 0 | - | ?
SMILES | LASV entry inh | HCV inhibitor | Pf growth 96h | HCMV inh | Pf growth 48h | Marburg entry inh
CCN1CCS/C1=C/C=C/C1=[N+](CC)CCS1 | ? | - | 0.66µM | - | 0.74µM | 2.5µM
C=CCn1c(=N)n(CC(O)COc2ccccc2OC)c2ccccc21 (stereo not drawn) | - | ? | ? | 0 | - | -
O=S(=O)(c1ccccc1)N1CCN(c2ccnc3cc(Cl)ccc23)CC1 | ? | ? | 0 | ? | ? | ?
COc1ccc(C2(SCC(N)C(=O)O)c3ccccc3-c3ccccc32)cc1 (stereo not drawn) | 0 | 0 | - | 0 | - | 0
COc1ccc2c(c1OC)C(=O)OC2Nc1nc(-c2ccc(-c3ccccc3)cc2)cs1 (stereo not drawn) | ? | 8.9µM | 0 | 0 | 0 | 0
COc1cc(/C=N/NC(=S)Nc2cccc(Cl)c2C)ccc1OCC(=O)N1CC(C)OC(C)C1 (stereo not drawn) | ? | 11µM | ? | 0 | 9.3µM | ?
C=CCOC(=O)C1=C(C)NC(SCC(N)=O)=C(C#N)C1c1ccc(C)cc1 (stereo not drawn) | - | 0 | ? | 0 | 0 | -
O=S1(=O)CC(N2CCN(CCO)CC2)CN1C1CCCCC1 (stereo not drawn) | - | - | - | 0 | - | -
O=C(O)c1ccc(/C=N/NC(=O)C2CC2(c2ccccc2)c2ccccc2)cc1 (stereo not drawn) | - | - | ? | 0 | ? | -
Nc1nnc(SCC(=O)Nc2sc3c(c2C(=O)c2ccccc2)CCCC3)s1 | 0 | ? | ? | 0 | 0 | ?
COc1ccc(Nc2nnc(SCC(=O)NC(=O)Nc3ccc4c(c3)OCCO4)s2)cc1 | - | 11µM | 0 | 0 | 0 | -
Cc1nc2ccn(Cc3cccs3)c(=O)c2cc1C(=O)N1CCN(c2ccccc2F)CC1 | 0 | - | - | 0 | - | -
O=S(=O)(CCNCc1ccccc1)NC1CCCCC1 | - | 0 | - | 0 | - | -
CC1(C)CC(C(CCN(Cc2ccccc2)C(=O)c2ccco2)c2ccc(F)cc2)CCO1 (stereo not drawn) | ? | ? | 1.5µM | 0 | 12µM | ?
CC1(C)Cc2c(cnn2-c2cccc(F)c2)C(NC(=O)c2ccc[n+]([O-])c2)C1 (stereo not drawn) | 0 | - | 0 | 0 | 0 | 0
CC(C)C1CCN(C(=O)C2CCC(=O)N(CCc3ccc(Cl)cc3)C2)CC1 (stereo not drawn) | 0 | ? | 0 | -64 | 0 | 0
O=c1c2cn[nH]c2nc(SCc2ccccc2F)n1-c1ccc(Br)cc1 | ? | ? | 0 | -71.3 | ? | ?
CC(C)(C)c1ccc(/C=C/C(=O)c2ccc(NC3=NCCCS3)cc2)cc1 | - | 11µM | ? | 0 | 17µM | 0
O=C(Cn1c(=O)oc2ccccc21)Nc1nc(-c2ccc(Br)cc2)cs1 | ? | 0 | 0 | -60.5 | 0 | ?
O=C(NC(Cc1ccccc1)C(=O)O)/C(=C/c1cccc([N+](=O)[O-])c1)NC(=O)c1cccc(Br)c1 (stereo not drawn) | 0 | 0 | ? | 0 | 0 | 0
COc1ccc(Nc2nnc(SCC(=O)N3CCCC3)s2)cc1 | 0 | 0 | ? | 0 | - | 0
Oc1ccc(C[C@H]2CN([C@@H](Cc3cccc(O)c3)CN3CCC[C@@H]3CN3C(=S)NC[C@@H]3Cc3ccccc3)C(=S)N2CC2CCCCC2)cc1 | - | - | - | -72 | - | -
CCCN(CCC)[C@@H]1CCc2cccc(O)c2C1 | ? | 0 | 4.15µM | 0 | 5.22µM | ?
CN(Cc1ccccc1)Cc1c(O)ccc2c(=O)c(-c3ccccc3)c(C(F)(F)F)oc12 | 0 | - | - | 0 | - | 0
Cc1cc(=O)n(Cc2c(F)cccc2Cl)c2c1c(C)nn2-c1cccc(F)c1 | 0 | - | - | 0 | - | -
COc1cccc(NC(=O)C(=O)N/N=C/c2ccc3c(c2)OCO3)c1 | 0 | 0 | 10.4µM | 0 | 0 | 0
CCOc1ccc(NC(=O)C2(c3cccs3)CCOCC2)cc1 | 0 | - | - | 0 | - | -
CCNc1nc(NCC)n2c(SCC(=O)c3ccccc3Cl)nnc2n1 | 0 | 0 | 0 | 0 | 0 | 0

High-throughput results: PubChem BioAssay, National Center for Advancing Translational Sciences (NCATS)
